Source: PubChem BioAssay (several laboratories)
Myeloid diff 2 = induction of myeloid progenitor differentiation, primary screen, cell-based, flow cytometry, MLPCN library | calls only at 10 µM | AID 624256, 2012 | ER-HoxA9 myeloid progenitors, lysozyme-GFP differentiation | actives 1% (n = 360,000);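 active means normalized GFP-positive differentiation at or above the plate's own cutoff, the solvent-only control mean plus 3 SD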;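 further: cells exposed to compound for four days before flow analysis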
CRFBP-R2 block = antagonists of CRF-BP/CRF-R2 complex, primary screen, cell-based, HEK293, calcium dye fluorescence, uHTS | CRF-induced calcium fluorescence | inhibition, % at 11.8 µM | actives 0.59% (n = 350,000) | AID 588475, 2011;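 active means inhibition of the ligand-induced calcium signal above about 50% at the single tested concentration, limit read from the data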
NRP1-CendR mod = modulators of CendR peptide binding to NRP-1, primary screen, biochemical, fluorescence polarization, uHTS; FAM-RPARPAR peptide binding to NRP-1; inhibition, % at 25 µM; actives 0.85% (n = 360,000); AID 602438, 2012;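 active means inhibition or corrected inhibition above about 18%, plus a signal ratio from 0.5 to 1.5, limit read from the data, passing the limit was not always enough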
Target sequence (O14786 whole entry, looked up): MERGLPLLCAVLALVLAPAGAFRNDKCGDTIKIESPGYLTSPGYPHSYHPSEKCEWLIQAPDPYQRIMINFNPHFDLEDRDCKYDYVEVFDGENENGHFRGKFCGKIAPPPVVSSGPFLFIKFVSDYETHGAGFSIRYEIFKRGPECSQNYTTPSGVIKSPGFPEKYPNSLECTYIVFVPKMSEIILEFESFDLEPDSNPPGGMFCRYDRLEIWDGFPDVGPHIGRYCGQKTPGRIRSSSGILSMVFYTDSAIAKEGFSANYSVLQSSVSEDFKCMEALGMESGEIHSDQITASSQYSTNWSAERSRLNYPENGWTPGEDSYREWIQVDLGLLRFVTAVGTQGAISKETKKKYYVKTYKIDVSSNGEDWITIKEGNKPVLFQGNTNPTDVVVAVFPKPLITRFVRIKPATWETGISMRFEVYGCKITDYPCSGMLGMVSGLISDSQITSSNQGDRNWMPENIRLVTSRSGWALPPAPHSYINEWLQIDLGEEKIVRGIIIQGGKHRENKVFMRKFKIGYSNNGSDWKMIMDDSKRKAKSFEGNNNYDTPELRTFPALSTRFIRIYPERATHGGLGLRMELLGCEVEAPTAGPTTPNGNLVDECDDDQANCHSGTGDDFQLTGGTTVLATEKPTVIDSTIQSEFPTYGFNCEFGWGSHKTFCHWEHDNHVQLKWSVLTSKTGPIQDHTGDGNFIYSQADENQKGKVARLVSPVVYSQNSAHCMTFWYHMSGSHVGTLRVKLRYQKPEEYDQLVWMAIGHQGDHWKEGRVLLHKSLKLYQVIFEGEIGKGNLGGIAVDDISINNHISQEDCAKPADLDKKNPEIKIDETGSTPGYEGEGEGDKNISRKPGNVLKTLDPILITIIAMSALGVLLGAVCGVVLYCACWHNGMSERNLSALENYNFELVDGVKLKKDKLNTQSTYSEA
NadD block = inhibitors of S. aureus NadD, primary screen, biochemical, colorimetric, uHTS. Nicotinate-nucleotide adenylyltransferase NadD (Staphylococcus aureus N315). purified NadD enzyme, colorimetric absorbance read-out. inhibition, % at 20 µM. actives 0.78% (n = 360,000); in the data active means inhibition above about 26%
FAS-TE inh = FAS thioesterase domain inhibitors, primary screen, biochemical, fluorescence intensity, uHTS; actives 0.67% (n = 360,000); AID 602261, 2012; Fatty acid synthase (Homo sapiens), P49327; inhibition, % at 15 µM; recombinant FAS-TE, OMFH fluorogenic substrate, fluorescence endpoint;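 active means compounds whose normalised, plate-corrected inhibition of enzyme fluorescence in the single-dose primary screen is 50% or more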;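 further: 0% = DMSO with enzyme and 100% = substrate without enzyme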
* marks the source's active call; other numbers are inactive results; i = inactive; ? = inconclusive; nt = no result shown; + = active, no number. Shown are actives, neighbours in structure and some others; about 3.6% of the full set was active somewhere.

SMILES	Myeloid diff 2	CRFBP-R2 block	NRP1-CendR mod	NadD block	FAS-TE inh
Cc1ccc(-c2nn(-c3ccccc3)cc2/C=C2\SC(=S)N(CC(=O)O)C2=O)cc1	i	15	-100	41*	18
CCCCc1cn([C@@H](CCCCN)C(=O)N2CCNCC2)nn1	i	5	22*	-10	-13
O=c1c2ccccc2nc2n1C(CSc1ccc(F)cc1)CS2 (stereo not drawn)	i	-9	29*	-4	-7
Cc1ccc(S(=O)(=O)N2CCCOC2CNC(=O)C(=O)NCc2ccncc2)cc1 (stereo not drawn)	i	14	-7	3	-5
O=C(c1ccc(F)cc1)C(CN1CCOCC1)c1ccccc1 (stereo not drawn)	?	-18	27*	-6	-1
CC1(C(=O)NCc2ccccc2)CSCC(=O)N1Cc1cccc(F)c1 (stereo not drawn)	i	nt	8	nt	nt
COC1=C(Br)C(=O)c2ncccc2C1=O	i	58*	36*	6	11
Cn1cnc2cc(NC(=O)c3ccco3)ccc21	i	0	24*	-5	-8
CC(C)C[C@H]1CN([C@@H](Cc2ccc(O)cc2)CN2CCC[C@@H]2CN2C(=S)NC[C@@H]2Cc2ccccc2)C(=S)N1CC1CCCCC1	i	nt	-6	22	-135
CCn1c(=S)sc2c(=O)n(CC(=O)Nc3cccc(Cl)c3)c(C)nc21	i	-30	-4	3	33
Cc1[nH]n(-c2ccccc2)c(=O)c1/C=N/N1C(=O)c2ccc3c4c(ccc(c24)C1=O)CC3	i	20	-6	29	24
O=c1c([N+](=O)[O-])c(NC2CCCCC2)c2ccccc2n1-c1ccccc1	i	57*	-9	3	-5
Cc1cc(/C=C2\SC(=S)N(Cc3ccco3)C2=O)c(C)n1-c1ccccc1	+	-25	-149	12	21
O=C(CCc1ccccc1)Nc1ccc(NC(=O)c2ccco2)cc1	i	-8	-9	-4	-8
O=c1c2ccccc2nc2n1CCc1ccc(Br)cc1-2	i	nt	8	-3	7
CCOC(=O)N1CCN(C(=O)CNC(=O)c2ccc(Cl)cc2)CC1	i	-14	15	0	-5
C[C@@H]1CN([C@@H](C)CO)C(=O)c2cc(Br)cnc2O[C@@H]1CN(C)C(=O)CN(C)C	i	3	-1	-3	-9
CCc1ccc(/C=C2/SC(=S)N(CCC(=O)Nc3ccc(C(=O)O)cc3)C2=O)cc1	i	nt	-64	40*	6
c1ccc2c(c1)CCCN2Cc1nnnn1CC1CCCO1 (stereo not drawn)	i	9	24*	-3	-17
Cc1onc(C(=O)NC(C)c2ccccc2)c1[N+](=O)[O-] (stereo not drawn)	i	5	-3	-2	-13
C[C@H](CO)N1C[C@H](C)[C@@H](CN(C)C(=O)Nc2ccc(C(F)(F)F)cc2)Oc2ccc(NS(=O)(=O)c3cn(C)cn3)cc2C1=O	+	11	11	7	2
O=C(CCN1CCCCC1=O)NC1CCCN(Cc2ccc(Cl)cc2)C1 (stereo not drawn)	i	89*	-1	-1	0
C=CCNC(=O)CSCc1ccc(Br)cc1	+	-4	4	-5	-8
Cc1ccc(S(=O)(=O)NN=Cc2c(O)ccc3ccccc23)cc1	i	56*	8	-4	5
Cc1ccc(S(=O)(=O)N(CC(=O)NCCC2=CCCCC2)Cc2ccccc2)cc1	+	-39	3	2	26
CCN=C1S/C(=C\c2ccc(N3CCOCC3)cc2C)C(=O)N1CC	i	6	-25	-2	11
CC(=O)Nc1ccc(C(=O)NCC(c2ccco2)N(C)C)cc1 (stereo not drawn)	i	-18	10	5	-8
